Several values for one entry are separate records, joined by “and”; a condition that tells them apart may be missing. Equal entries are not always repeated. This is part of a sample that, as a whole, favours compounds with a hit. Of some 83,000 tested, about 20% had one in any assay.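 Assay: single dose, 48 h. Readout: percent growth (0 = no net growth; negative = cell death). Active: <10.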 Unmarked numbers belong to inactive results. Activity calls are given as the source filed them.
test system: MDA-MB-468 breast; assay: NCI-60 one-dose screen, 48 h (100 = growth as untreated, 0 = no growth, -100 = all killed); settings: 10 µM unless noted

In the case of `COc1cccc(Nc2ncnc3cc(NC(=O)CCl)ccc23)c1`, the growth is reported as -56% (active).
With `CCNCCCn1c2c(c3ccc(F)cc3c1=O)C(=O)c1cc(OC)cnc1-2` the growth was -75.7% (active).
With `CCCCOC1NC(=O)NC(=O)C1(F)C(=O)OCC` (stereo not given) the growth was 93.8% and 101%.
With `Cc1ccc2c(n1)C(=O)C(Cl)=C(Nc1ccc(C(C)C)cc1)C2=O` the growth was -44.8% (active).

Going from `CCOC(=O)C(NC(=O)C(Cl)Cl)C(O)c1ccccc1` (stereo not given) to `CC(C)[N+](C)(CCOC(COc1ccccc1)COc1ccccc1)C(C)C`, the growth falls from 102% to 12.8%.

Going from `CCN(CCO)CCCOc1ccc2c(Nc3cc(CC(=O)Nc4cccc(F)c4)[nH]n3)ncnc2c1` to `CNC(=O)c1cc(Oc2ccc3nc(NC(=O)Nc4ccc(C(F)(F)F)cc4)sc3c2)ccn1`, the growth rises from 36.7% to 49.9%.

Compared with `Cc1ccc(/C=C2\SC(=S)N(c3ccc(F)cc3)C2=O)o1`, `Cc1cc(=O)oc2cc(OCCn3c(C)nn(-c4ccc(Cl)cc4)c3=O)ccc12` is lower in growth: 69.6% for the first, 16.1% for the second.

First: OC1CC2c3ccccc3C1c1ccccc12 (stereo not given)
Second: Oc1ccc(-c2cnc(-c3ccccc3)[nH]2)c(O)c1
The growth of the first is higher: 111% for the first, 109% for the second.

Compared with `COC(=O)CC1=C(c2ccc([N+](=O)[O-])cc2)CCC1=O`, `Cc1ccc(NC(=O)c2cc(-c3nc4ccccc4s3)c(=O)n(NS(=O)(=O)c3ccc(Cl)cc3)c2N)cc1` is higher in growth: 101% for the first, 109% for the second.

`CN(C)c1ncnc2c1ncn2C1CCCCO1` (stereo not given) gave a growth of 111%.

From PubChem BioAssay (NCI)
